Only some compounds are listed: those with a hit (about 12% of all), similar ones and a draw of the others.
KCC2 mod: modulators of human KCC2 chloride dependent transport; Q9H2X9; KCC2 cells, thallium flux FluoZin-2 fluorescence; B-score of Tl+ flux slope (higher = more flux/activation; lower = inhibition) at 10 µM; 190,000 compounds, 2.2% hits;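 active = thallium flux slope and its plate-corrected score both differing from the plate sample mean at a set confidence after two filtering rounds, in either direction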;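 note: slope of fluorescence scaled to starting intensity during 10 to 20 s after thallium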
Target sequence (Q9H2X9 whole entry, looked up): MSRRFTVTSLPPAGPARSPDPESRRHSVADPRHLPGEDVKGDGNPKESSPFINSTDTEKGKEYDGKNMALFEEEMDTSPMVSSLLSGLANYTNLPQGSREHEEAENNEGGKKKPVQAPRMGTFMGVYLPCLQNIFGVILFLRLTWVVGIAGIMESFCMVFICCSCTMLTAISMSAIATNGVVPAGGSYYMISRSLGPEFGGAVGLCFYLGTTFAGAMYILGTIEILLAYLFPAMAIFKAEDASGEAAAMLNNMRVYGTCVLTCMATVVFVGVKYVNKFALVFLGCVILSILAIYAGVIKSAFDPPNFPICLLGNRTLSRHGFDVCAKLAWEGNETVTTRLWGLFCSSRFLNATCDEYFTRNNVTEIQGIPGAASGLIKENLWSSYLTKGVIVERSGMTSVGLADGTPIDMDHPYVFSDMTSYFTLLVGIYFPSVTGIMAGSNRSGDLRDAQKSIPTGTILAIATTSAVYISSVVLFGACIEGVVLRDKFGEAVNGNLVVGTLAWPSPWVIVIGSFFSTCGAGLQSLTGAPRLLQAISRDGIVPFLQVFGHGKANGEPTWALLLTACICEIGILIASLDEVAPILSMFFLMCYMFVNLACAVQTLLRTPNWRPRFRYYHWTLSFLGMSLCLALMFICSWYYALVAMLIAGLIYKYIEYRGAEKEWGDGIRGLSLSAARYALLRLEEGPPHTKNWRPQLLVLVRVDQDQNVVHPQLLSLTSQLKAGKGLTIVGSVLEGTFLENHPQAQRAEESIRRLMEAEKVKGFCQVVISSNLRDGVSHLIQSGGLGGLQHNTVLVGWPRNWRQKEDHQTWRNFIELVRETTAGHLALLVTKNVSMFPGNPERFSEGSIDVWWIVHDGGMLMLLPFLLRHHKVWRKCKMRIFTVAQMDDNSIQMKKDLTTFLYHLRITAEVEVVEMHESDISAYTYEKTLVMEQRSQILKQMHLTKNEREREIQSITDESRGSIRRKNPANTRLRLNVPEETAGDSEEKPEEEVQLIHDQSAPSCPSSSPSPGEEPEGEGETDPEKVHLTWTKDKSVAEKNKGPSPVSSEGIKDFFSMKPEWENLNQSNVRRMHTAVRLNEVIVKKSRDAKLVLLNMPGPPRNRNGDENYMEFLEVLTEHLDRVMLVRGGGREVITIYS
L major viab: reduces viability of Leishmania major promastigotes. inhibition, % at 10 µM. 200,000 compounds, 9% hits. resazurin fluorescence viability; in the data active = inhibition above about 50%;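 note: promastigotes grown with compound for 44 hours at 28 °C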
Insulin prom inh: TRM-6 insulin promoter activity inhibition. TRM-6 cells (human fetal islet line), insulin promoter-eGFP reporter, imaging; reporter expression induced with tamoxifen. inhibition, % at 2 µM. 130,000 compounds, 0.9% hits. AID 1273;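 active = inhibition above the mean plus 3 SD, with well images judged a real hit on visual review, cut at about 60% in these data, passing the limit was not always enough; inconclusive = inhibition over the cutoff but images rejected on review; inactive = inhibition not above the cutoff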
WT yeast gro inh: growth inhibition of WT yeast, mitochondrial fusion screen; mitochondrial fusion phenotypic screen, WT strain; inhibition, % at 10 µM; 190,000 compounds, 2.1% hits; AID 1362; in the data active = inhibition above about 58%; tested in S. cerevisiae
ROMK mod: modulates human ROMK potassium channel activity | P48048 | Tet-inducible ROMK, thallium flux fluorescence; actives lie on both sides | B-score at 10 µM | 130,000 compounds, 2% hits | AID 1918;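 active = signal ratio slope over the read window, or its plate-corrected B-score, at least 3 SD from the plate mean, either direction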;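 note: B-score of the F/F0 ratio slope over 7 to 12 s after thallium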
Ins promoter up: MIN6 insulin promoter up-regulation; MIN6 insulin promoter-GFP reporter, high-content imaging; hits give high values; z-score at 5 µM; 190,000 compounds, 0.3% hits;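 active = z-score above 3 at 5 µM with at least 500 cells counted in the well; inconclusive = wells under 500 cells, flagged as cytotoxic or low count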
Of the large screens only hits and unclear results are named; the others gave an inactive call.

O=C(Nc1cccc(C(F)(F)F)c1)C(Sc1ncnc2ccccc12)c1ccccc1 (stereo not given)	none (no result: Insulin prom inh, ROMK mod)
CCc1c(O)c(/C(C)=N\O)c(=O)n(-c2ccccc2)c1-c1ccccc1	L major viab 67.3
N#CCN1CCC(c2cc(-c3ccco3)n[nH]2)CC1	none (no result: ROMK mod)
O=C(CSc1nnc(Cc2ccccc2)n1Cc1ccco1)NC1CCCC1	none (no result: ROMK mod)
CC[n+]1c(/C=C/N(C)c2ccccc2)oc2ccc(F)cc21	L major viab 84, Ins promoter up inconclusive
COCCn1nnnc1CN(CCc1ccccc1)Cc1cc2ccc(C)cc2[nH]c1=O	L major viab 100 (no result: ROMK mod)
COc1ccc2c(CC(=O)Nc3ccc(OC)c(NS(=O)(=O)c4ccc(F)cc4)c3)coc2c1	L major viab 57.5 (no result: ROMK mod)
CC1CN(CC(O)COc2ccc(C(=O)c3ccccc3)cc2)CC(C)O1 (stereo not given)	L major viab 79 (no result: Insulin prom inh, ROMK mod)
CCOC(=O)CN(C(=O)CSc1nnc2c(n1)[nH]c1ccc(F)cc12)c1ccccc1	none (no result: ROMK mod)
Nc1nc(SCc2ccccc2)[nH]c(=O)c1-c1ccccc1	none (no result: KCC2 mod, Insulin prom inh, ROMK mod)
CN(C(=O)n1cnc2ccccc21)c1ccccc1	none (no result: Insulin prom inh)
Cc1cc(N=NC(=O)c2ccccc2)ccc1O	L major viab 85.6, Ins promoter up inconclusive (no result: Insulin prom inh, ROMK mod)
CC1CCCN(C(C(=O)NC2CCCCC2)c2cc3c(cc2[N+](=O)[O-])OCO3)C1 (stereo not given)	L major viab 95.0
COc1ccc(NC(=S)N(Cc2ccc(Cl)cc2)Cc2ccc(C(=O)O)cc2)cc1Cl	none (no result: Insulin prom inh)
COc1ccc(-c2cc(C(=O)N3CCOCC3)c3cc(C)ccc3n2)cc1	L major viab 65 (no result: KCC2 mod, ROMK mod)
COc1ccc(Cl)cc1CN1CCOCC1	none (no result: L major viab, Insulin prom inh, WT yeast gro inh, ROMK mod)
O=C(N/N=C/c1ccccn1)c1cccs1	L major viab 77
Cc1ccnc(SCC(=O)Nc2sc3c(c2C#N)CCCC3)n1	Ins promoter up inconclusive (no result: KCC2 mod)
CC(Cc1cccs1)NC(=O)Nc1cccc(Cl)c1 (stereo not given)	L major viab 68, Ins promoter up inconclusive
COC(=O)c1cccc(COC(=O)c2ccccc2NC(=O)c2ccco2)c1	none (no result: ROMK mod)
COc1ccc(C(CC(=O)c2ccccc2)CC(=O)c2ccccc2)cc1OC	L major viab 51 (no result: Insulin prom inh)
CCN(CC)CC#CCC(O)(c1ccccc1)c1ccc(Br)cc1 (stereo not given)	none (no result: Insulin prom inh)
CC12CCC(C(=O)N(CSC(=S)N/N=C\c3ccccc3)C1=O)C2(C)C (stereo not given)	KCC2 mod 23, Insulin prom inh 76 (no result: ROMK mod, Ins promoter up)
CCOC(=O)C1CCN(CC(O)COCc2cccs2)CC1 (stereo not given)	L major viab 79 (no result: Insulin prom inh)
CCC[C@@H]1C[C@@]1(CCC)[C@@H](NP(=O)(c1ccccc1)c1ccccc1)c1ccc(C(=O)OC)cc1	WT yeast gro inh 68
Nc1c(S(=O)(=O)c2ccccc2)c2nc3ccccc3nc2n1/N=C/c1ccco1	none (no result: KCC2 mod)
CCC(C)(C)n1nnnc1CN(Cc1cc2cc(OC)ccc2[nH]c1=O)C1CCCC1	L major viab 98 (no result: Insulin prom inh, ROMK mod, Ins promoter up)
COc1ccccc1C(=O)n1nc(-c2ccccc2)nc1NCc1ccco1	WT yeast gro inh 83 (no result: ROMK mod, Ins promoter up)
CC(=O)C(=Cc1ccc(O)cc1)C(C)=O	none (no result: L major viab, Insulin prom inh, WT yeast gro inh, ROMK mod)
COc1ccc(N2CCN(C(=O)CC34CC5CC(CC(C5)C3)C4)CC2)c([N+](=O)[O-])c1	WT yeast gro inh 66.3
N#C/C(=C/c1ccc(N2CCCCC2)o1)c1cccc(F)c1	none (no result: KCC2 mod, Ins promoter up)
Cc1ccc(O)c(C(=O)c2cnc3c(c2)c(C)nn3-c2ccccc2)c1	L major viab 76.8 (no result: ROMK mod)
O=C(c1ccc(COc2ccc(Cl)cc2)o1)N1N=C(C(F)F)CC1(O)C(F)F (stereo not given)	none (no result: ROMK mod)
COc1cc([N+](=O)[O-])ccc1NC(=O)/C=C/C(=O)O	none (no result: ROMK mod)
O=C1Nc2ccccc2/C1=C/c1cccnc1	L major viab 77.9
COc1ccc(Nc2nc(Nc3ccc(OC)cc3)nc(-n3[nH]c(=O)c(C)c3C)n2)cc1	L major viab 100 (no result: KCC2 mod, Insulin prom inh)
Cc1ccccc1NC(=O)c1c2c(nc3ccccc13)CCC2	none (no result: Insulin prom inh)
CCCNC(=O)NC(=O)COC(=O)c1cccc(NS(=O)(=O)c2ccc(F)c(F)c2)c1	L major viab 55 (no result: ROMK mod)
Cc1ccc(-c2nc(N/N=C/c3ccncc3)c3ccccc3n2)cc1	none
O=C(Cn1nc(Cl)nc1Cl)Nc1ccccc1	none
O=C1c2cccc3c(N4CCCCC4)ccc(c23)C(=O)N1c1ccc(Cl)cn1	none (no result: KCC2 mod, WT yeast gro inh, ROMK mod, Ins promoter up)
CCN(CC)S(=O)(=O)c1ccc(/C=C/C(=O)OCC(=O)c2c(N)n(C)c(=O)n(C)c2=O)cc1	none (no result: Insulin prom inh)
NS(=O)(=O)c1ccc(NCc2ccccc2OCc2ccc(F)cc2)cc1	none (no result: Insulin prom inh)
CCOC(=O)C1CCN(C(=O)CSc2nnc(-c3ccco3)n2-c2ccccc2)CC1	none (no result: KCC2 mod)

High-throughput results as filed in PubChem BioAssay.
